Reference: article PMC5540273 (PLoS ONE, 2017)

Assays:
Settings in all cases: concentration: 1 μM, replicates: in singlicate; n = 1
BIKE = test system: T1, BIKE
T1 construct: gene BMP2K

BLK = test system: BLK
BMPR1A = test system: BMPR1A
BMPR1B = test system: BMPR1B
BMPR2 = test system: BMPR2
BMX = test system: BMX
BRAF = test system: BRAF
BRK = test system: T2, BRK
T2 construct: gene PTK6

BRSK1 = test system: BRSK1
BRSK2 = test system: BRSK2
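Further: KINOMEscan kinase panel screen.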

Compound	%Inh (BIKE) [%]	%Inh (BLK) [%]	%Inh (BMPR1A) [%]	%Inh (BMPR1B) [%]	%Inh (BMPR2) [%]	%Inh (BMX) [%]	%Inh (BRAF) [%]	%Inh (BRK) [%]	%Inh (BRSK1) [%]	%Inh (BRSK2) [%]
O=C1NC(=O)C(c2ccc(Cl)cc2)=C1Nc1ccc(O)cc1 [SB-340867]	4	0	0	0	0	21	0	0	0	0
Fc1ccc(-c2nn3cccc(F)c3c2-c2ccncc2)cc1 [GW475620]	34	20	24	0	0	8	29	11	0	0
c1ccc(-c2ccnc3[nH]ccc23)cc1 [SB-693578]	0	4	1	0	47	0	4	14	0	100
CNc1nc(-c2ccc3c(N)n[nH]c3c2)cc(N2C[C@@H](C(=O)Nc3ccccc3)CC[C@H]2C)n1 [GSK2298859]	36	0	0	0	0	15	0	9	0	21
CS(=O)(=O)CCNCc1nc(-c2ccc3ncnc(Nc4ccc(OCc5ccccc5)c(Cl)c4)c3c2)cs1.Cl [GW582764]	0	48	0	0	15	0	2	3	0	0
O=C1NC(=O)C(c2ccc(Cl)cc2)=C1Nc1cccc(Cl)c1 [SB-317651]	0	12	0	0	0	3	0	0	0	1
COc1cccc(CNC(=O)NC2CCN(c3ccnc(Nc4ccc(F)cc4)n3)C2)c1 (centres unmarked) [GSK1379723]	19	0	0	0	3	7	10	17	0	0
Fc1ccc(-c2nc[nH]c2-c2ccncc2)cc1 [SB-217360]	0	25	0	0	22	0	50	0	0	0
COc1ccc(Nc2nccc(N3CCC(NC(=O)C(C)c4ccc(Cl)cc4)CC3)n2)cc1 (centres unmarked) [GSK1379812]	36	5	0	0	7	28	0	0	0	13
COc1cccc(C2=C(Nc3cc(Cl)c(O)c(Cl)c3)C(=O)NC2=O)c1 [SB-390767]	21	0	0	0	1	13	0	18	7	0
COC(=O)C(Cc1ccccc1)NC(=O)NC1CCN(c2ccnc(Nc3ccc(F)cc3)n2)C1 (centres unmarked) [GSK1379714]	17	10	0	0	22	29	0	12	0	0
COC(=O)C(NC(=O)NC1CCN(c2ccnc(Nc3ccc(F)cc3)n2)C1)c1ccccc1 (centres unmarked) [GSK1379712]	8	0	0	0	17	3	9	2	12	0
NS(=O)(=O)c1cccc(N/C=C2\C(=O)Nc3ccc(S(=O)(=O)Cc4c(Cl)cccc4Cl)cc32)c1 [GSK398099]	0	0	0	0	8	0	0	2	0	0
Nc1ncnc2occ(-c3ccc4c(c3)CCN4C(=O)Cc3cc(F)ccc3F)c12 [GSK2645446]	17	14	0	0	8	12	4	8	12	0
O=c1cc(N2CCOCC2)nc2n(Cc3cccc(Cl)c3Cl)c3ccccc3n12 [GSK2299009]	38	50	2	0	0	1	0	17	8	22
Cn1cncc1-c1cc2c(Nc3ccc(OCc4ccccc4)cc3)ncnc2cn1 [GW281179]	4	27	13	0	8	1	0	19	0	2
CSc1ccc(-c2nc3n(c2-c2ccncc2)CCC3)cc1 [SKF-105561]	16	4	0	6	1	0	7	1	0	0
